Where “and” joins values, the source holds several entries; their conditions need not be identical. Equal entries are not always repeated. About 83,000 compounds went through this panel and 20% of them were active in at least one assay; those are over-represented in the sample as a whole.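 Negative percent growth values reflect cell death: -40 means 40% of the cells present at the start died, and -100 means all died.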 Calls of active or inactive are those of the source. Rule for the calls: active = growth percent below 10; inactive = the rest.
What follows are compounds tested on MDA-MB-468 breast (assay: NCI-60 one-dose screen, 48 h (100 = growth as untreated, 0 = no growth, -100 = all killed)). Conditions: 10 µM unless noted.

SMILES	growth
CCN1CCN(CC(=O)N2c3cccc4cccc(c34)N(C(=O)CN3CCN(CC)CC3)C2c2cn(-c3ccccc3)nc2-c2cccc([N+](=O)[O-])c2)CC1	-47.8% (active)
O=C1/C(=C/c2cccc(Br)c2)COc2ccc(O)c(O)c21	-47.5% (active)
O=C1c2c(c3c4ccc(Br)cc4oc3c3[nH]c4ccccc4c23)C(=O)N1CCO	46.5% (inactive)
Clc1ccc(/C=C/c2nc(Nc3ccc(Cl)cc3)c3ccccc3n2)cc1	110% (inactive)
O=C(CSc1nnc(-c2ccc(Cl)cc2)o1)Nc1ccc(C(=O)/C=C/c2ccc(Cl)cc2)cc1	116% (inactive)
Cc1cc(=O)oc2cc(O)cc(O)c12	103% (inactive)
CCOC(=O)c1sc2nc(-c3cccc(O)c3)nc(N3CCOCC3)c2c1C	47.5% (inactive)
COC(=O)c1c(C(=O)OC)c2n(CC(=O)Nc3cccc4cccnc34)c3ccccc3n2c1C(=O)c1ccc(C)cc1	98.6% (inactive)
NS(=O)(=O)c1cc2c(cc1Cl)NC(C(Cl)Cl)NS2(=O)=O (configuration not stated)	101% (inactive) and 108% (inactive)
OCCNc1nc(NCCO)nc(Nc2ccc(C3=NN(c4cc(Cl)cc(Cl)c4)C(c4ccccc4)C3)cc2)n1 (configuration not stated)	73.5% (inactive)
COc1cc(OC)c(C2C(Cl)C(=O)N2Nc2ncnc3ccccc23)cc1OC (configuration not stated)	92.5% (inactive)
COc1cc(NC2CCC(=O)N2c2ccc(Cl)cc2Cl)cc(OC)c1OC (configuration not stated)	110% (inactive)
COc1cc(C(=O)/C=C/c2c(C)n([O-])c3ccc(Cl)cc3[n+]2=O)cc(OC)c1OC	27.6% (inactive)
COc1ccc(/C=C(\C#N)n2nnc3ccc(Cl)cc32)cc1	28.9% (inactive)
CN1CCn2c(c(Sc3ccc(C(=O)NO)cc3)c3ccccc32)C1=O	-39.2% (active)
O=C(Nc1ccc(N=Cc2c(O)[nH]c3ccccc23)cc1)Nc1ccc(S(=O)(=O)Nc2ncccn2)cc1	116% (inactive)
N#CC(C#N)=C(C#N)c1c[nH]c2ccccc12	38.8% (inactive)
CC(C)(C)Nc1c(-c2c3ccccc3cc3ccccc23)nc2ccccn12	68.4% (inactive)
Oc1ccc(Cl)cc1-c1cc(-c2ccc(F)cc2)n[nH]1	-0.461% (active)

SMILES	growth
Brc1ccc(Br)nn1	-85.5% (active)
Clc1ccc(C(Cn2ccnc2)OCc2ccsc2Cl)c(Cl)c1 (configuration not stated)	9.75% (active)
N#C/C(=C\c1ccc([N+](=O)[O-])s1)c1nc2cc(Br)ccc2s1	32.4% (inactive)
C[C@H](CCC(=O)O)[C@H]1CC[C@H]2[C@@H]3CC[C@@H]4/C(=C\c5ccco5)C(=O)/C(=C\c5ccco5)C[C@]4(C)[C@H]3CC[C@]12C	41.1% (inactive)
O=C1c2cccnc2-c2nccc3c2c1nc1cc(Br)ccc13	-54.6% (active)
COC(=O)[C@@H]1CCCN1C(=O)[C@H]1CCCN1C(=O)[C@@H](Cc1c[nH]c2ccccc12)NC(=S)Nc1cc(C(F)(F)F)cc(C(F)(F)F)c1	29.2% (inactive)
C=C1c2c(C)nn(-c3ccc(NC(C)=O)cc3)c2N(C)C23CC1C1(C)c4c(C)nn(-c5ccc(NC(C)=O)cc5)c4N(C)C(C)(CC12)C3 (configuration not stated)	14.5% (inactive)
Cn1cc(-c2cnc3ccc(NC(=O)Nc4ccc(F)c(Br)c4)cc3n2)cn1	-6.86% (active)
COC(=O)c1cc(=O)nc(N/N=C/c2ccco2)s1	61.7% (inactive)
CCOc1ncc([N+](=O)[O-])c(OCC)n1	115% (inactive)
Cc1ccc(Nc2nc(-c3cc(O)c(C)c(C)c3O)cs2)cc1	44.5% (inactive)
O=S(=O)(/N=c1/n(-c2ccccc2)nc2n1CCN2C1=NCCN1)c1ccc(-c2ccccc2)cc1	94.3% (inactive)
CSC1=N/C(=C\c2cccc(OCc3ccc(Cl)cc3)c2)C(=O)N1	68.6% (inactive)
N#C/C(=C\c1ccc(-c2ccccc2)o1)c1nc(-c2ccco2)cs1	-32.4% (active)
Cc1ccc2c(c1)=C/C(=C\c1cc(-c3ccccc3)[nH]c1O)C(=O)N=2	8.74% (active)
COc1cc2oc(-c3cccc(C(=O)Nc4ccccc4)c3)cc(=O)c2c(O)c1OC	69.4% (inactive)
COC(=O)/C=C1/SC(=Nc2cccc(OC)c2)N(CCc2c[nH]c3ccc(O)cc23)C1=O	49.3% (inactive)
C=C1C(=O)O[C@H]2[C@H]1CC/C(C=Nc1c(N)cc(C(F)(F)F)cc1Br)=C\CC[C@@]1(C)O[C@@H]21	-16.6% (active)
